Rows were chosen to be rich in hits. Some 1.1% of all compounds tested hit in one or more screens of this group.
bovine MsrA act – bovine MsrA enzyme activators, primary screen, biochemical, absorbance, HTS; Methionine sulfoxide reductase A (Bos taurus); purified bovine MsrA, absorbance read-out; activation, % at 10.6 µM; 360,000 compounds, 0.3% hits; in the data active = activation above about 7.5%
PKA-R1A act – activators of PKA-R1A holoenzyme, primary screen, biochemical, fluorescence polarization, Cy5-IP20, bovine R1A, mouse PKAc. cAMP-dependent protein kinase type I-alpha regulatory subunit (Bos taurus) + …. PKA-R1A dissociation; scaled: DMSO 0%, 113 µM cGMP 100%. activation, % at 11.4 µM. 340,000 compounds, 0.083% hits. AID 504707, 2011;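 active = percent activation above the mean of all tested compounds plus 3 SD, cut at about 19% in these data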;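 also: higher means more PKAc released from R1A so a rise in polarization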
PKA-R2B act – activators of PKA-R2B holoenzyme, primary screen, biochemical, fluorescence polarization, Cy5-IP20, human. cAMP-dependent protein kinase catalytic subunit beta (Homo sapiens) + cAMP-dependent …. PKA-R2B holoenzyme dissociation; R2B truncated from residue 108, S112A mutant; 0% DMSO only, 100% 113 µM cGMP. activation, % at 11.4 µM. 340,000 compounds, 0.079% hits. AID 504700, 2011;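 active = activation above a cutoff set at the mean over all compounds plus 3 SD, cut at about 18% in these data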;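 also: higher means more holoenzyme dissociation and a rise in polarization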
Target sequence (P31323 whole entry, looked up, other chains not shown, the tested form may be a part): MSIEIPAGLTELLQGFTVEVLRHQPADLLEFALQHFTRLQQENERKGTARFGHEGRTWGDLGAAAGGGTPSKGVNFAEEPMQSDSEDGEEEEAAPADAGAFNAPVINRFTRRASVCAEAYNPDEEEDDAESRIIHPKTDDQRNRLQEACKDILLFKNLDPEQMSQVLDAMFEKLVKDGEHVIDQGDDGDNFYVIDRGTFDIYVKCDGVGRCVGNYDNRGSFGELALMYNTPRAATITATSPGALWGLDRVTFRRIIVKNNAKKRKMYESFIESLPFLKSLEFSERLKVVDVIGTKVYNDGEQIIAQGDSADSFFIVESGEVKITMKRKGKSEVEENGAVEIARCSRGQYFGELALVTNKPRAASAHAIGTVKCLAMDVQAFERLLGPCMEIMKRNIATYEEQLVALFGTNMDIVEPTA
MsrA inh – bovine MsrA enzyme inhibitors, primary screen, biochemical, absorbance, HTS. Methionine sulfoxide reductase A (Bos taurus). purified bovine MsrA, absorbance read-out. inhibition, % at 15.5 µM. 360,000 compounds, 0.75% hits
MsrA inh confirm – bovine MsrA inhibitors, retest, confirmation, biochemical, absorbance, HTS | shares compounds with MsrA inh | purified bovine MsrA, absorbance read-out | inhibition, % at 15.5 µM | 2,300 compounds, 41% hits | AID 651822, 2012;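 also: coupled to thioredoxin reductase with NADPH and selenocystamine and DMSO as substrate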
A number is an active result; n = inactive; x = not tested or not shown. Rule as the data show it, unless noted: active = inhibition above about 4.5%; inactive = the rest.

SMILES	bovine MsrA act	PKA-R1A act	PKA-R2B act	MsrA inh	MsrA inh confirm
CCN(CC)CCCN1C(=O)C(=O)/C(=C(/O)c2ccccc2)C1c1cc(OC)ccc1OC (centres undefined)	n	n	n	18.6	6.4
COC(=O)c1ccc(C(=O)N=c2sccn2C)cc1	n	n	n	n	x
COc1ccc(/C=N/N=C2/NC(=O)C(CC(=O)O)S2)cc1OCc1ccccc1Cl (centres undefined)	n	n	n	6.5	6.4
CCc1nnc(NC(=O)c2ccncc2)s1	n	n	n	5.6	n
COc1cc(/C=C/C(=O)Nc2ccc3[nH]c(=O)[nH]c3c2)cc(OC)c1OC	n	n	n	5.6	n
Cc1ccccc1NC(=O)N(C)[C@H]1C[C@H]2c3[nH]c4c(-c5ccc6c(c5)OCO6)cccc4c3CCN2C(=O)[C@H]1[C@H](C)O	x	x	x	n	x
COC(=O)[C@]12C[C@H](CC(=O)NCCC(C)C)C(=O)N(Cc3ccccc3)C1=C[C@H](C1CCCC1)O[C@@H]2C	x	x	x	n	x
Cc1cc(N/N=C/c2ccc(O)cc2O)nc(-n2nc(C)cc2C)n1	n	n	n	4.8	n
Fc1cccc(/C=N/Nc2cc(N3CCOCC3)ncn2)c1	n	n	n	4.9	n
CC(NC(=O)COC(=O)c1ccc([N+](=O)[O-])s1)c1ccccc1 (centres undefined)	n	n	n	n	x
CC1=C(C#N)c2nc(N)c(C#N)c(C)c2/C1=C\c1ccc(-c2ccccc2C(=O)O)o1	n	n	n	n	x
CCOC(=O)c1cc(C(=O)OCC)c(=O)[nH]c1N1CCCC1	n	n	n	6.8	n
COc1ccc(NS(=O)(=O)c2cc(-c3cnc(C4CC4)o3)ccc2C)cc1	n	n	n	11	7.2
CC(C)c1nc(NCCO)c(C#N)c2c1CCCC2	n	n	n	8.8	7.0
CC(=O)COc1ccc2c(-c3ccccc3)cc(=O)oc2c1C	n	n	n	19	22
COc1ccc(/C=C/C(=O)Nc2ccncc2)cc1OC	n	n	n	5.8	n
Cc1onc(-c2ccccc2)c1C(=O)N1CCN(C(=O)C(=O)c2cccc(C(F)(F)F)c2)CC1	x	x	x	n	x
O=C(NCCN1C(=O)S/C(=C\c2ccccc2Cl)C1=O)C1=COCCO1	n	n	n	n	x
O=S1(=O)N=C(N(CCO)/N=C/C=C/c2ccccc2)c2ccccc21	n	n	n	8.3	5.7
Cc1cccc(N=c2c([N+](=O)[O-])nn(-c3ccc(Cl)cc3)n2O)c1	n	n	n	n	x
COc1ccc(/C=C/C(=O)OCC(=O)Nc2ccc(S(N)(=O)=O)cc2)cc1OC	n	n	n	4.8	n
COc1ccc2nc(NC(=O)c3ccco3)sc2c1	n	n	n	4.7	n
S=c1nccc(-c2ccc3c(c2)CCO3)[nH]1	n	n	n	5.6	n
CC(C)c1cc(C(=O)N/N=C/C=C/c2ccccc2)n[nH]1	n	n	n	n	x
Cc1cc(C)nc(NC(=O)c2cnc3sccn3c2=O)n1	n	n	n	5.5	4.7
SMILES	bovine MsrA act	PKA-R1A act	PKA-R2B act	MsrA inh	MsrA inh confirm
Cc1ccc(NC(=O)C2CC(=O)n3c(nc4ccccc43)N2)cc1Cl (centres undefined)	n	n	n	n	x
COc1cc(NC(=O)Cc2ccccc2)c(C(=O)O)cc1OC	n	n	n	n	x
O=C(C[C@@H]1C=C[C@@H](NC(=O)C2CC2)[C@@H](CO)O1)NCc1ccccc1Cl	x	x	x	n	x
COc1ccc(/C=C2\SC(=O)N(CCNC(=O)C3=COCCO3)C2=O)cc1	n	n	n	8.5	n
CCOc1cc(/C=N/N=C2/NC(=O)C(CC(=O)O)S2)ccc1OS(=O)(=O)c1ccc(C)cc1 (centres undefined)	n	n	n	5.6	n
CC(/C=N/NC(=O)CN1CCN(Cc2ccc(Cl)cc2)CC1)=C\c1ccco1	n	n	n	n	x
Cc1cc(C(=O)N/N=C/C=C/c2ccc(Br)cc2)n[nH]1	n	n	n	6.0	n
Cc1cc(/C=C(\C#N)C(=O)O)c(C)n1CC1CCCO1 (centres undefined)	n	n	n	5.2	6.2
CC(C)(C)c1ccc(C#C[C@@H]2C=C[C@H]3OC(=O)CC/C=C/CCC(=O)OC[C@H]3O2)cc1	x	x	x	n	x
Cc1ccc(C(=O)N/N=C/C=C/c2ccccc2)cc1	n	n	n	4.9	4.6
COc1ccc(CN=C(C#N)C2=C(O)c3ccccc3C2=O)cc1	n	n	n	n	x
CC(C)(C)c1cc[n+](-c2[nH]c(=O)sc2/C=N/N=C(\[O-])c2cccnc2)cc1	n	n	n	5.4	5.9
COC(=O)CSc1nn(-c2ccc(F)cc2)c(=S)s1	n	n	n	5.2	n
Cn1c(=NC(=O)c2ccc(S(=O)(=O)N3CCCc4ccccc43)cc2)sc2cc(S(C)(=O)=O)ccc21	n	n	n	n	x
Cc1c(OCC(N)=O)ccc2c(-c3ccccc3)cc(=O)oc12	n	n	n	31	40
COc1ccc(/C=C/C(=O)c2ccc(O)cc2)cc1	n	n	n	5.2	n
N#CC1=C(N)Oc2ccc3ccc(O)cc3c2C1c1cccnc1 (centres undefined)	n	n	n	6.7	6.6
CCn1c(/C=C/c2ccc(O)cc2)nc2ccccc2c1=O	n	n	n	5.3	4.8
Cc1c(C(=O)N/N=C/c2ccc(O)c(Br)c2)sc(N)c1C#N	n	n	n	n	x
O=C(NC1CCCC1)[C@@H]1CCCN1C(=O)[C@H](Cc1cccnc1)NC(=O)N1CCOCC1	x	x	x	n	x
N#CC(=Nc1cccc(F)c1)C1=C(O)c2ccccc2C1=O	n	x	x	5.2	n
CC(=C/c1ccc(C(C)C)cc1)/C=N/NC(=O)c1ccncc1	n	n	n	n	x
Cc1[nH]c2ccccc2c1/C=N\NC(=O)c1ccco1	n	n	n	6.6	5.3
Cc1ccc2nc(SCC(=O)NCc3ccc4c(c3)OCO4)nc(=O)n2c1	n	n	n	n	x
C(=N\Nc1ncnc2sc3c(c12)CCC3)/c1cccs1	n	n	n	n	x
SMILES	bovine MsrA act	PKA-R1A act	PKA-R2B act	MsrA inh	MsrA inh confirm
CCC(C(=O)NCc1ccccc1)n1c(-c2cccs2)nc2ccccc21 (centres undefined)	x	x	x	n	x
N#CC1=C(N)Oc2c(O)cc3ccccc3c2C1c1ccsc1 (centres undefined)	n	n	n	8.5	10.4
CSc1ccc(/C=N/NC(=O)c2ccc3nc[nH]c3c2)cc1	n	n	n	5.1	6.1
O=C(O)c1cc(N/N=C/C=C/c2ccccc2)ccc1Cl	n	n	n	5.1	n
[O-][N+]1=c2ccc(Nc3ccccc3)cc2=NC12CCCCC2	n	n	n	10.8	8.6
O=C(COC(=O)c1ccc(O)cc1)NC(=O)NCc1ccccc1	n	n	n	n	x
COc1ccccc1NS(=O)(=O)c1cc(-c2cnc(C3CC3)o2)ccc1C	n	n	n	n	x
CCOc1cc(/C=N/NC(=O)c2cccs2)cc([N+](=O)[O-])c1O	n	n	n	8.2	4.9

Screens (PubChem BioAssay)
